Results published in PubChem BioAssay (Tox21).
Values without a mark were called inactive. Records with an inconclusive call do not appear. A call without a number means that no potency is given here. Active and inactive are the calls of the source. Unless noted, calls follow the shape of the dose curve; as a rule, active = well fitted curve in the direction sought with a large enough effect in the repeat runs; inconclusive = weak or mixed curves; inactive = no such curve, though single readings can be large; an effect the other way counts as inactive or inconclusive.

Legend:
[1] = qHTS assay to identify small molecule antagonists of the estrogen related receptor (ERR) signaling pathway from Tox21 library - cell viability counter screen (AID 1224834); also: nearly all actives have a fitted effect of over 30% in size; also: potency is read from the fitted curve at half-maximal effect
Outline: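 Viability readout (CellTiter-Fluor fluorescence, 30 min at 37 C) multiplexed with the ERR assay; cells treated 17.5 h at 37 C with compounds delivered in DMSO.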

[2] = target: Luciferin 4-monooxygenase (Photinus pyralis) (UniProt P08659); test: qHTS assay to identify small molecule inhibitors of firefly luciferase (AID 1224835); also: nearly all actives have a fitted effect of over 25% in size; also: potency is read from the fitted curve at half-maximal effect
Sequence of Luciferin 4-monooxygenase (Photinus pyralis) (P08659 whole entry, looked up): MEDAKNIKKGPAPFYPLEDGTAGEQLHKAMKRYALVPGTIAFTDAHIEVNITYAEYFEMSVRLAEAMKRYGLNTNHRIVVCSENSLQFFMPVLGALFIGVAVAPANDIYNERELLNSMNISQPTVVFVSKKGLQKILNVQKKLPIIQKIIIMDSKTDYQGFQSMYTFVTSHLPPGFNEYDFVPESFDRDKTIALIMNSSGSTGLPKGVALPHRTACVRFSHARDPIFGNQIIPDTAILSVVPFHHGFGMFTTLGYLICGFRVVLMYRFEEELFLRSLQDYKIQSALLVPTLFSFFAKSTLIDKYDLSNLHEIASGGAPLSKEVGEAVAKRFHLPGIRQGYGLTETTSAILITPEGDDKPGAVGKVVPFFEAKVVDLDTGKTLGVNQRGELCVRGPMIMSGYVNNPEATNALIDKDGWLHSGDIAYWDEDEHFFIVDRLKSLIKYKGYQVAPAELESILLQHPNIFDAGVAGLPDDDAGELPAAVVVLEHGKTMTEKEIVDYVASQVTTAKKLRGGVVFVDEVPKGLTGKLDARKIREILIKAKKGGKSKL
Outline: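 Quantitative HTS format; KM concentrations of both substrates. Purified P. pyralis FLuc activity quantified from luminescence images.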

[3] = qHTS assay to identify small molecule antagonists of the constitutive androstane receptor (CAR) signaling pathway - cell viability counter screen (AID 1224837); also: nearly all actives have a fitted effect of over 45% in size
Outline: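 Fluorescence from CellTiter-Fluor served as the viability signal. Human hepatoma HepG2 cells stably bearing hCAR and CYP2B6-2.2kb received compound plus CITCO (50 nM final) for 23 hr.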

[4] = target: Nuclear receptor subfamily 1 group I member 3 (Homo sapiens) (UniProt Q14994); test: qHTS assay to identify small molecule antagonists of the constitutive androstane receptor (CAR) signaling pathway (AID 1224838);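 also: HepG2 cells stably expressing hCAR with CYP2B6 luciferase reporter stimulated by CITCO; nearly all actives have a fitted effect of over 40% in size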
Sequence of Nuclear receptor subfamily 1 group I member 3 (Homo sapiens) (Q14994 whole entry, looked up): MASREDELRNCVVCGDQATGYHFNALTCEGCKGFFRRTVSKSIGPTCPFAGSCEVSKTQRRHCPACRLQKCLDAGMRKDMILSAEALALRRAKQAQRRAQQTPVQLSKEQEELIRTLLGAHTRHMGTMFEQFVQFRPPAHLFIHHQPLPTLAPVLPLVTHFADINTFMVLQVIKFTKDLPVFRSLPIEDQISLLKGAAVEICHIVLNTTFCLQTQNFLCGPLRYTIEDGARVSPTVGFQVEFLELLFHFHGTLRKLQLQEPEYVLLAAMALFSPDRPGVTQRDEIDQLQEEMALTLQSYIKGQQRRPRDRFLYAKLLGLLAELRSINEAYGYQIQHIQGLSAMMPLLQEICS
Outline: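 Quantitative HTS in double-stable HepG2-CYP2B6-hCAR cells. After 4 h plating, cells get compound (15 concentrations) and CITCO at 50 nM final, incubate 24 h at 37 C, then ONE-Glo luminescence is read.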

[5] = target: Nuclear receptor subfamily 1 group I member 3 (Homo sapiens) (UniProt Q14994); test: qHTS assay to identify small molecule agonists of the constitutive androstane receptor (CAR) signaling pathway (AID 1224839); also: nearly all actives have a fitted effect of over 15% in size
Outline: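 A 15-concentration quantitative screen uses HepG2 cells co-transfected stably with human CAR and CYP2B6-2.2kb reporter. Treatment lasts 24 h with 0.75 uM PK11195 final present; ONE-Glo luminescence is the signal.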

[6] = qHTS assay to identify small molecule antagonists of the estrogen related receptor signaling pathway with the pleiotropic PPARgamma coactivator (PGC) from Tox21 10K library - cell viability counter screen (AID 1224840; active = well fitted cell-killing curve with a large enough effect in the repeat runs, not every such curve was filed as active; also: nearly all actives have a fitted effect of over 40% in size)
Outline: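 Compounds in DMSO, alongside positive and negative controls, were pinned onto PGC/ERR cells (2,000 per well). Exposure lasted 17.5 hours at 37 C, followed by a 30-minute CellTiter-Fluor incubation and fluorescence reading.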

[7] = target: Thyrotropin receptor (Homo sapiens) (UniProt P16473); test: qHTS assay to identify small molecule agonists of the thyroid stimulating hormone receptor (TSHR) signaling pathway (AID 1224843; calls by dose curve; also: nearly all actives have a fitted effect of over 45% in size)
Sequence of Thyrotropin receptor (Homo sapiens) (P16473 whole entry, looked up): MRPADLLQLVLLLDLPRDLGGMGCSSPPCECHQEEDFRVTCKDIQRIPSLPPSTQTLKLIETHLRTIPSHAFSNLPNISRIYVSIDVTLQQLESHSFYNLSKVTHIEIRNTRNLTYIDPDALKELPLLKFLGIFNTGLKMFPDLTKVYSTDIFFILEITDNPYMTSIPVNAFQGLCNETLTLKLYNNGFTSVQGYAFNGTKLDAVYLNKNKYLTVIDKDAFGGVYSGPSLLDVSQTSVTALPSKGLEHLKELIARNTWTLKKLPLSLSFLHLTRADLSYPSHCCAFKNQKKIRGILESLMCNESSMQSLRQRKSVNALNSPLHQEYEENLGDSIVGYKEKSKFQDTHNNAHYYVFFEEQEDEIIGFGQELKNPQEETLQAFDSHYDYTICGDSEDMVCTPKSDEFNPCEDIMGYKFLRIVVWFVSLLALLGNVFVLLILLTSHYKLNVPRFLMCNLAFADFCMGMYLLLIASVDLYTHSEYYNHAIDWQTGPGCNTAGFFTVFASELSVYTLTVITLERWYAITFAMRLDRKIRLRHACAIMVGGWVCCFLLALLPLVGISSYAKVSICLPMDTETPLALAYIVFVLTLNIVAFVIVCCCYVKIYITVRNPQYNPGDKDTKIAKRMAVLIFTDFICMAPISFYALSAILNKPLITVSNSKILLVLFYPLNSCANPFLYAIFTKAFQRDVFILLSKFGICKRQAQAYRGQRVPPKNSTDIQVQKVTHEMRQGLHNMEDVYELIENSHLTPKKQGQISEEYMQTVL
Outline: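 TSHR-expressing HEK293 cells (800 per well) were exposed to compounds for 30 min at room temperature. cAMP was then detected by HTRF competition with cAMP-d2 and anti-cAMP cryptate, read after 1 h at room temperature. Fifteen concentrations, triplicate.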

[8] = qHTS assay to identify small molecule agonists of the hypoxia (HIF-1) signaling pathway - cell viability counter screen (AID 1224844; calls by dose curve; also: nearly all actives have a fitted effect of over 50% in size)
Outline: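 Luminescent ATP content (CellTiter-Glo, 30 min, room temperature) served as the viability measure in HRE-bla ME-180 cells exposed to compounds for 17 hrs in low-serum medium (0.5% dialyzed FBS).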

[9] = qHTS assay to identify small molecule agonists of H2AX (AID 1224845; active = well fitted activation curve with a large enough effect in the signal ratio in the repeat runs, not every such curve was filed as active; the % refers to the signal ratio)
Outline: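 Wild-type CHO-K1 cells plated overnight, then exposed 3 hr at 37C to compounds at 15 concentrations (0.76% DMSO). Lysed, then HTRF anti-pH2AX(S139)-cryptate/anti-H2AX-d2 detection after 24 hr at room temperature; emissions 665 and 620 nm.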

[10] = qHTS assay to identify small molecule agonists of H2AX - cell viability counter screen (AID 1224847; calls by dose curve; also: top concentration of the series differs between compounds; nearly all actives have a fitted effect of over 30% in size)
Outline: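 We seed wild-type CHO-K1 cells overnight, treat them for 3 hr at 37C with compounds in 15-concentration series, and quantify remaining viability by CellTiter-Glo luminescence.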

[11] = qHTS RealTime-Glo MT Cell Viability Assay in HepG2 cells - 24 hour (AID 1224867); also: nearly all actives have a fitted effect of over 50% in size
Outline: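 Cell number in HepG2 cultures estimated from NanoLuc luminescence generated by metabolic reduction of a prosubstrate by living cells. The homogeneous, nonlytic format allowed repeated reads at 0, 8, 16, 24, 32 and 40 h of compound exposure.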

[12] = A CellTox Green Cytotoxicity Assay to monitor cytotoxicity in HEK293 cells - 0 hour (AID 1224869); also: nearly all actives have a fitted effect of over 50% in size
Outline: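 Each value comes from one timepoint of a single continuous run in which HEK293 cells with CellTox Green were exposed to compound for up to 40 h at 37 C, dye fluorescence rising with cell death.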

[13] = qHTS RealTime-Glo MT Cell Viability Assay in HepG2 cells - 40 hour (AID 1224870); also: nearly all actives have a fitted effect of over 50% in size
Outline: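 HepG2 cells mixed with RealTime-Glo MT reagents (NanoLuc plus cell-permeant prosubstrate) were seeded at 600 cells/well, incubated 5 h at 37 C/5% CO2, then pinned with compounds in DMSO; nonlytic luminescence tracked viability during 40 h treatment.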

[14] = qHTS assay to identify small molecule agonists of the constitutive androstane receptor (CAR) signaling pathway - cell viability counter screen (AID 1224836); also: nearly all actives have a fitted effect of over 45% in size
Outline: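 Counter screen multiplexed with the CAR reporter readout: HepG2 cells co-transfected with hCAR and the CYP2B6-2.2kb construct receive a 15-concentration compound series and 0.75 uM PK11195 (final), then CellTiter-Fluor fluorescence is read after 23 h.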

[15] = qHTS assay to identify small molecule agonists of the estrogen related receptor signaling pathway with the pleiotropic PPARgamma coactivator (PGC) from Tox21 10K library (AID 1224842); also: nearly all actives have a fitted effect of over 15% in size
Outline: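 PGC/ERR reporter cells (NTP line) were seeded 2,000 per well, rested 6 h at 37 C/5% CO2, then pin-dosed with compounds in DMSO for 18 h at 37 C; luciferase read by One-Glo luminescence after 30 min at room temperature.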

[16] = qHTS assay to identify small molecule agonists of the hypoxia (HIF-1) signaling pathway (AID 1224846; active = well fitted activation curve with a large enough effect in the signal ratio in the repeat runs, not every such curve was filed as active; the % refers to the signal ratio)
Outline: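 Measured by blue/green FRET after loading CCF4-AM: beta-lactamase expressed from a hypoxia response element in ME-180 cells. Test agents were delivered in DMSO and left 17 hrs; cells had been plated 5 hrs earlier in low-serum (0.5% dialyzed FBS) medium.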

[17] = qHTS assay to identify small molecule antagonists of the estrogen related receptor (ERR) signaling pathway from Tox21 library (AID 1224848); also: nearly all actives have a fitted effect of over 50% in size; also: potency is read from the fitted curve at half-maximal effect
Outline: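 Cells: ERR line, 2,000/well; 6 h preincubation 37 C/5% CO2. Cpd in DMSO via pin tool; 18 h, 37 C. ONE-Glo, 30 min RT, luminescence.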

[18] = qHTS assay to identify small molecule agonists of the estrogen related receptor (ERR) signaling pathway from Tox21 library (AID 1224849; calls by dose curve; also: nearly all actives have a fitted effect of over 15% in size); settings: ERR reporter cell line, ONE-Glo luciferase, 18 h
Outline: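 We plated ERR reporter cells, waited 6 h, added compounds in DMSO by pin tool and incubated them 18 h at 37 C. ONE-Glo was then added and luminescence read after 30 min.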

[19] = qHTS RealTime-Glo MT Cell Viability Assay in HEK293 cells - 32 hour (AID 1224868)
Outline: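 Homogeneous bioluminescent viability format in HEK293 cells (600 cells/well). Following 5 h at 37 C/5% CO2, 23 nL compound was pintooled; the signal was measured repeatedly during 40 h incubation.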

[20] = qHTS assay to identify small molecule antagonists of the estrogen related receptor signaling pathway with the pleiotropic PPARgamma coactivator (PGC) from Tox21 10K library (AID 1224841; call rule not given here)
Outline: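 Compound exposure ran 18 hours at 37 C in PGC/ERR cells (2,000/well) that had first rested 6 hours in a 37 C/5% CO2 incubator. Luciferase activity was then detected with One-Glo after a 30-minute room-temperature step.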

Fc1ccc(C(c2ccc(F)cc2)N2CCNCC2)cc1
Potency [1]: inactive
Potency [2]: inactive
Potency [3]: inactive
Potency [4]: inactive
Potency [5]: inactive
Potency [6]: inactive
Potency [7]: inactive
Potency [8]: inactive
Potency [9]: inactive
Potency [10]: inactive
Potency [11]: inactive
Potency [12]: inactive
Potency [13]: inactive

O=C(/C=C/c1ccccc1)OC/C=C/c1ccccc1
Potency [1]: inactive
Potency [2]: 71 µM (active)
Potency [14]: inactive
Potency [4]: inactive
Potency [6]: inactive
Potency [15]: inactive
Potency [16]: inactive
Potency [10]: inactive
Potency [17]: inactive
activity change, positive = activation ([18]; at 92.4 µM (top of the series)): 3.92%
Potency [11]: inactive
Potency [19]: inactive
Potency [12]: inactive
Potency [13]: inactive

Nc1nc(N)nc(-c2cc(Cl)ccc2Cl)n1
Potency [1]: inactive
Potency [2]: inactive
Potency [14]: inactive
Potency [4]: inactive
Potency [5]: inactive
Potency [6]: inactive
Potency [8]: inactive
Potency [9]: inactive
Potency [16]: inactive
Potency [10]: inactive
Potency [11]: inactive
Potency [19]: inactive
Potency [12]: inactive
Potency [13]: inactive

CC(C)CCCCCOC(=O)CCS
Potency [1]: inactive
Potency [2]: inactive
Potency [14]: inactive
Potency [4]: inactive
Potency [5]: inactive
Potency [6]: inactive
Potency [15]: inactive
Potency [7]: inactive
Potency [8]: inactive
Potency [9]: inactive
Potency [16]: inactive
Potency [10]: inactive
Potency [17]: inactive
activity change, positive = activation ([18]; at 92.4 µM (top of the series)): 3.69%
Potency [11]: inactive
Potency [12]: inactive
Potency [13]: inactive

COC(=O)C1=C(C)NC(C)=C(C(=O)OCCN2CCN(C(c3ccccc3)c3ccccc3)CC2)C1c1cccc([N+](=O)[O-])c1 (centres undefined)
Potency [1]: 11.9 µM (active)
Potency [2]: inactive
Potency [4]: inactive
Potency [5]: inactive
Potency [20]: 9.44 µM (active)
Potency [7]: inactive
Potency [10]: inactive
Potency [17]: 11.9 µM (active)
activity change, positive = activation ([18]; at 42.5 µM (top of the series)): -44.8%
Potency [12]: inactive

CC(N=C(NC#N)Nc1ccncc1)C(C)(C)C (centres undefined)
Potency [1]: inactive
Potency [2]: inactive
Potency [14]: inactive
Potency [3]: inactive
Potency [6]: inactive
Potency [7]: inactive
Potency [8]: inactive
Potency [9]: inactive
Potency [10]: inactive
Potency [17]: inactive
activity change, positive = activation ([18]; at 42.5 µM (top of the series)): -15.5%
Potency [11]: inactive
Potency [19]: inactive
Potency [12]: inactive
Potency [13]: inactive

CCCC1CCC(=O)CC1
Potency [1]: inactive
Potency [2]: inactive
Potency [14]: inactive
Potency [4]: inactive
Potency [5]: inactive
Potency [6]: inactive
Potency [8]: inactive
Potency [16]: inactive
Potency [10]: inactive
Potency [11]: inactive
Potency [12]: inactive
